Test results reported in PubChem BioAssay AID1259349 (Broad Institute, 2017).
Several values for one entry are separate records, joined by “and”; a condition that tells them apart may be missing. Equal entries are not always repeated. The campaign covered roughly 17,000 compounds. About 1,100 (6.5%) were called active. The sample holds actives, similar compounds and a random draw of the others, so the mix is not that of the screen.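 How the source made its calls: active means z-score of -3 or lower, meaning strong loss of probe binding signal; inactive means the rest.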 A structure can be active in one record and inactive in another.

These compounds were tested against Insulin-degrading enzyme (Homo sapiens) (UniProt P14735) (assay: exo-site inhibitors of human IDE, primary screen, biochemical, fluorescence anisotropy, probe displacement (AID 1259349;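 further: His-tagged human IDE residues 42-1019 made in E. coli with 30 nM FL-6b probe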)). Settings: purified IDE, FL-6b probe fluorescence polarization; at 20 µM; stronger effect = lower value.
Insulin-degrading enzyme (Homo sapiens), sequence (P14735 42-1019 limits assumed): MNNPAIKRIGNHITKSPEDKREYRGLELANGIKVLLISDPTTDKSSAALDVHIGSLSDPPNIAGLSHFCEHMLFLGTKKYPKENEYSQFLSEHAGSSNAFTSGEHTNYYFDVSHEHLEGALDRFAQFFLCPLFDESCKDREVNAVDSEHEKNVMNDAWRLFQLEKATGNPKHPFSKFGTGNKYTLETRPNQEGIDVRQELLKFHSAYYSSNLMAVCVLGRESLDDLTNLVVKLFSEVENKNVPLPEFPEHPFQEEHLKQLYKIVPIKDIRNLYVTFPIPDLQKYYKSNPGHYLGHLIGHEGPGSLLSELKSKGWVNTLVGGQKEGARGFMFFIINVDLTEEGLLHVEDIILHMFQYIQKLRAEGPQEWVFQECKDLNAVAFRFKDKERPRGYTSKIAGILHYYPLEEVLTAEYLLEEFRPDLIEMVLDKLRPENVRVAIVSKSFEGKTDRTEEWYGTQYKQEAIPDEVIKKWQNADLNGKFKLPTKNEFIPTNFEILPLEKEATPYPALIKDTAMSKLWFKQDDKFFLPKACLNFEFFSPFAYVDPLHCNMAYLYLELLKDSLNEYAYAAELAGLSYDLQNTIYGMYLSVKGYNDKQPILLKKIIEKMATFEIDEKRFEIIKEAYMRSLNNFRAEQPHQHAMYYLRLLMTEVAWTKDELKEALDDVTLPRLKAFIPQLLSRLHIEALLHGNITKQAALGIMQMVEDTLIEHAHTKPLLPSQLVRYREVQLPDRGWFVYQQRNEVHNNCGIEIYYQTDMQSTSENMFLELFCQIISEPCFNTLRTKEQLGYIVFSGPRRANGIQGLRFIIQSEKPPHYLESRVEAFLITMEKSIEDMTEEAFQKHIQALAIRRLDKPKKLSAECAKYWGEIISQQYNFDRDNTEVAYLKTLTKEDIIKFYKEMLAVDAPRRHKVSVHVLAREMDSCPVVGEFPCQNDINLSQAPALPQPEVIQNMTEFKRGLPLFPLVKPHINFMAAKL

z-score, active:
Cc1cccc(-c2ccc([C@@H]3[C@H](CO)N4CCCCN(Cc5ccncc5)C[C@@H]34)cc2)c1 -5.19, COc1ccccc1C#Cc1ccc([C@@H]2[C@@H](CO)N3CCCCN(S(C)(=O)=O)C[C@@H]23)cc1 -10.2, CCCNC(=O)N1CC(=O)N2[C@H](C1)[C@@H](c1ccc(C#Cc3ccccc3)cc1)[C@@H]2CO -4.24, N#C[C@@H]1[C@@H](c2ccc(-c3ccccc3F)cc2)[C@@H](CO)N1C(=O)C1CC1 -5.9, COc1cccc(C(=O)Nc2ccc3c(c2)C(=O)N(C)[C@H]2CC[C@@H](CC(=O)N[C@H](C)c4ccccc4)O[C@H]2CO3)c1 -4.24, Cc1cccc(-c2ccc([C@@H]3[C@H]4CN(C(=O)c5ccccc5)CC(=O)N4[C@H]3CO)cc2)c1 -8.7, OC[C@@H]1[C@H](c2ccc(C#Cc3ccccc3)cc2)[C@@H]2CN(Cc3cncnc3)CCCCN12 -3.14, N#C[C@@H]1[C@@H](c2ccc(-c3ccccc3F)cc2)[C@@H](CO)N1C(=O)c1ccccn1 -6.83, CCS(=O)(=O)N1CCCCN2[C@@H](CO)[C@@H](c3ccc(-c4ccccc4)cc3)[C@@H]2C1 -3.06, O=C(C1CC1)N1CCCCN2[C@H](C1)[C@@H](c1ccc(-c3cccc(F)c3)cc1)[C@@H]2CO -3.66, O=C(c1ccccn1)N1CC2(C1)[C@@H](c1ccccc1)[C@@H](CO)N2C(=O)C1CCCCC1 -4.56, O=C(C1CC1)N1CC(=O)N2[C@H](CO)[C@@H](c3ccc(-c4ccccc4F)cc3)[C@@H]2C1 -6.21, CCCC#Cc1ccc([C@@H]2[C@H](CO)N3CCCCN(S(=O)(=O)c4ccccc4F)C[C@@H]23)cc1 -4.86

z-score, -1.85 (inactive) and -5.13 (active):
Cn1cnc(S(=O)(=O)N2C[C@@H]3N[C@H](C2)C3c2ccc(/C=C/c3ccccc3)cc2)c1 (stereo not given in full)

z-score, 1.9 (inactive) and -13.9 (active):
Cc1ccccc1-c1ccc(C2[C@@H]3CN(C(=O)C4CCCCC4)C[C@H]2N3)cc1 (stereo not given in full)

z-score, inactive:
O=C(c1cccnc1)N1CC(=O)N2[C@H](CO)[C@H](c3ccc(-c4cccnc4)cc3)[C@@H]2C1 1.98, CO[C@@H]1CN(C)C(=O)c2ccc(NS(=O)(=O)c3c(C)noc3C)cc2OC[C@H](C)NC[C@@H]1C 1.77, C/C=C/c1ccc([C@H]2[C@@H](CNC(=O)NC(C)C)N(C(=O)C3CCC3)[C@H]2CO)cc1 1.01, O=S(=O)(c1ccccc1)N1C[C@@H]2[C@H](c3ccccc31)[C@H](CO)N2Cc1ccccn1 2.16, C/C=C/c1ccc([C@@H]2[C@@H](CO)N3C(=O)CN(C(=O)Nc4cccc(OC)c4)C[C@@H]23)cc1 0.379, O=C(C[C@@H]1C=C[C@@H](NC(=O)c2ccc3c(c2)OCO3)[C@H](CO)O1)NC1Cc2ccccc2C1 0.748, C[C@@H]1COCc2cn(nn2)CC[C@H](C)C(=O)N1 0.508, COc1ccc(C#Cc2ccc([C@@H]3[C@@H](CO)N4CCCCN(C(=O)c5ccncc5)C[C@@H]34)cc2)cc1 -0.38, N#C[C@@H]1[C@@H](c2ccc(/C=C/c3ccccc3)cc2)[C@@H](CO)N1C(=O)C1CC1 -0.906, COc1ccc(CN2CCCCN3[C@H](C2)[C@H](c2ccc(-c4ccc(OC)cc4)cc2)[C@@H]3CO)cc1 3.61, CC(C)NC(=O)N1[C@H](C#N)[C@@H](c2ccc(-c3ccc(F)cc3)cc2)[C@H]1CO 2.54, COCC(=O)N1CC(=O)N2[C@H](CO)[C@@H](c3ccc(-c4ccccc4F)cc3)[C@H]2C1 -0.201, CCCNC(=O)N1[C@H](CO)[C@@H](c2ccc(-c3ccc(C(=O)N(C)C)cc3)cc2)[C@@H]1C#N -1.53, COc1ccc(CN(C)C[C@@H]2Oc3ccc(NC(=O)Nc4ccc5c(c4)OCO5)cc3CC(=O)N([C@H](C)CO)C[C@H]2C)cc1 1.72, Cc1ccc(-c2ccc([C@H]3[C@H](CO)N4CCCCN(Cc5cncnc5)C[C@@H]34)cc2)cc1 3.25, CCCC#Cc1ccc([C@H]2[C@H](CO)N3CCCCN(S(=O)(=O)CC)C[C@@H]23)cc1 3.45, COc1cccc(C#Cc2ccc([C@H]3[C@@H](CO)N(C(=O)c4ccccn4)[C@H]3C#N)cc2)c1 0.995, C[C@H](NC(=O)C[C@@H]1C[C@@H]2c3cc(NS(=O)(=O)c4ccc(F)cc4)ccc3O[C@@H]2[C@@H](CO)O1)c1ccccc1 -0.633, CCCC#Cc1ccc([C@H]2[C@@H](CO)N3C(=O)CN(C(=O)c4ccncc4)C[C@H]23)cc1 0.281, CO[C@H]1CN(C)C(=O)c2cc(NC(=O)C3CC3)ccc2OC[C@@H](C)N(Cc2cc(F)ccc2F)C[C@H]1C -1.43, N#C[C@H]1[C@H](c2ccc(C#Cc3ccc(F)cc3)cc2)[C@@H](CO)N1C(=O)C1CCCC1 6.39, COCCN(C[C@H]1[C@H](c2ccccc2)[C@@H](CO)N1C(C)=O)C(=O)c1cccnc1 -0.97, CCCNC(=O)N1CC(=O)N2[C@H](CO)[C@@H](c3ccc(-c4ccc(F)cc4)cc3)[C@H]2C1 -0.254, N#C[C@@H]1[C@@H](c2ccc(-c3ccccc3)cc2)[C@@H](CO)N1C(=O)Cc1ccccc1 1.8, C[C@@H]1CN([C@@H](C)CO)C(=O)c2cc(-c3ccc(C#N)cc3)cnc2O[C@@H]1CN(C)Cc1cccnc1 0.499, CN(C)C(=O)c1cccc(-c2ccc([C@H]3[C@@H](CO)N4C(=O)CN(C(=O)C5CC5)C[C@@H]34)cc2)c1 3.52, COc1ccccc1NC(=O)N1CC(=O)N2[C@H](CO)[C@H](c3ccc(C#Cc4ccccc4)cc3)[C@H]2C1 -2.66, O=C(CN1CCOCC1)N1CCCCN2[C@H](CO)[C@H](c3ccc(-c4ccccc4)cc3)[C@@H]2C1 -0.341, C[C@@H]1CN([C@H](C)CO)C(=O)Cc2cc(N(C)C)ccc2O[C@H]1CN(C)C(=O)NC1CCCCC1 -0.478, O=C(C1CCCCC1)N1CC(=O)N2[C@H](CO)[C@H](c3ccc(Br)cc3)[C@H]2C1 2.21, COCC(=O)N1CCCCN2[C@H](C1)[C@@H](c1ccc(-c3ccccc3)cc1)[C@@H]2CO 1.64, O=S(=O)(Cc1ccccc1)N1CCCCN2[C@@H](CO)[C@H](c3ccc(-c4ccccc4)cc3)[C@@H]2C1 2.58, Cc1ccc(-c2ccc(C3[C@H]4CNC[C@@H]3N4S(=O)(=O)c3ccccc3C)cc2)cc1 (stereo not given in full) 1.05 and 2.8, C[C@@H](NC(=O)C[C@H]1CC[C@H]2[C@H](COc3ccc(NS(=O)(=O)c4ccc(Cl)cc4)cc3C(=O)N2C)O1)c1ccccc1 0.297, Cn1cnc(S(=O)(=O)N2CCCCN3[C@@H](CO)[C@@H](c4ccc(C#CC5CCCC5)cc4)[C@@H]3C2)c1 1.81, C[C@@H]1CC(=O)N[C@H](c2ccccc2)C/C=C\C[C@H](c2ccccc2)NC1=O 1.16, CC(=O)N1CCCCN2[C@H](C1)[C@@H](c1ccc(-c3ccc(F)cc3)cc1)[C@@H]2CO 0.352, O=C(C1CCCC1)N1[C@@H](CO)[C@@H](c2ccccc2)C12CN(Cc1ccc(F)cc1)C2 1.26, COc1ccccc1NC(=O)N1CCCCN2[C@@H](CO)[C@@H](c3ccc(C#Cc4ccccc4)cc3)[C@@H]2C1 -2.86, COCC(=O)N1CC(=O)N2[C@@H](CO)[C@@H](c3ccc(C#CC(C)C)cc3)[C@@H]2C1 1.03, O=S(=O)(Cc1ccccc1)N1CCCCN2[C@H](CO)[C@@H](c3ccc(-c4cncnc4)cc3)[C@H]2C1 1.15, CCS(=O)(=O)Nc1ccc2c(c1)C(=O)N(C)[C@H]1CC[C@H](CC(=O)N[C@@H]3CCN(Cc4ccccc4)C3)O[C@H]1CO2 -0.74, COCC(=O)N1CCCCN2[C@H](CO)[C@@H](c3ccc(-c4ccc(OC)cc4)cc3)[C@@H]2C1 -2.67, COc1ccc2c3c([nH]c2c1)[C@H](CO)N(C(C)=O)CC31CN(S(=O)(=O)c2cccs2)C1 0.716, O=C(C1CCCC1)N1CC(=O)N2[C@H](CO)[C@H](c3ccc(Br)cc3)[C@H]2C1 3.78, C[C@@H]1CN([C@H](C)CO)C(=O)CCCn2cc(nn2)CO[C@@H]1CN(C)C(=O)Nc1ccc2c(c1)OCO2 -0.664, CC(C)C#Cc1ccc([C@@H]2[C@H]3CN(C(=O)NC(C)C)CCCCN3[C@H]2CO)cc1 1, CCC(=O)N1[C@@H](CO)[C@@H]2c3ccccc3N(C(=O)c3cnccn3)C[C@@H]21 1.18, CN(C)C(=O)c1cccc(-c2ccc([C@H]3[C@H]4CN(C(=O)Cc5ccccc5)CC(=O)N4[C@H]3CO)cc2)c1 1.91, CC(C)CC#Cc1ccc([C@H]2[C@@H](CO)N3C(=O)CN(C(=O)CN4CCOCC4)C[C@H]23)cc1 2.46, CCCC#Cc1ccc([C@H]2[C@H]3CN(C(=O)Nc4ccc(F)cc4)CC(=O)N3[C@H]2CO)cc1 3.77, CC(C)NC(=O)N1CCCCN2[C@H](CO)[C@@H](c3ccc(Br)cc3)[C@H]2C1 2.67, CCC(=O)N(C)C[C@H]1[C@H](c2ccc(C3=CCCCC3)cc2)[C@@H](CO)N1C(C)=O 3.35, COc1ccccc1-c1ccc2c(c1)O[C@@H](CN(C)CC1CCOCC1)[C@H](C)CN([C@@H](C)CO)S2(=O)=O -0.56, COc1ccc2c3c([nH]c2c1)[C@H](CO)N(Cc1ccc(F)cc1)CC31CCN(Cc2ccccn2)CC1 -1.44
